Data reported in PubChem BioAssay (EPA / NIEHS).
Results filed as inconclusive are left out. Activity calls are given as the source filed them. The calls were made as follows, unless noted: active = hit-call score of the fitted dose curve at least 0.9, where 1 is the maximum; inactive = score below 0.9.

What was measured:
[1] = CCTE_Harrill_HTTr_Viability_DMEM_6hr: (Pilot) CCTE's 6-hour Cell Viability Assessment for the High-Throughput Transcriptomics (HTTr) Platform, in MCF-7 cells cultured in DMEM + 10% fetal bovine serum, Harrill Lab (AID 2283973)
Method in brief: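 Propidium iodide uptake imaged by high-content analysis after six hours of chemical treatment in an eight-concentration series. Cells: MCF-7 grown in DMEM with 10% fetal bovine serum; DMSO as baseline.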

[2] = CCTE_Harrill_HTTr_Viability_DMEM_12hr: (Pilot) CCTE's 12-hour Cell Viability Assessment for the High-Throughput Transcriptomics (HTTr) Platform, in MCF-7 cells cultured in DMEM + 10% fetal bovine serum, Harrill Lab (AID 2283974)
Method in brief: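 Propidium iodide dye exclusion imaged by high-content microscopy after 12 h chemical exposure (eight concentrations) of MCF-7 cells grown in DMEM plus 10% FBS; values fitted in both directions relative to DMSO.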

[3] = CCTE_Harrill_HTTr_Viability_DMEM_24hr: (Pilot) CCTE's 24-hour Cell Viability Assessment for the High-Throughput Transcriptomics (HTTr) Platform, in MCF-7 cells cultured in DMEM + 10% fetal bovine serum, Harrill Lab (AID 2283975)
Method in brief: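 Pilot study: propidium iodide dye exclusion, imaged by high content microscopy, after 24 h compound exposure (eight concentrations) in MCF-7 cultured in DMEM + 10% fetal bovine serum; DMSO served as negative control and baseline.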

[4] = CCTE_Harrill_HTTr_Viability_PRF_DMEM_6hr: (Pilot) CCTE's 6-hour Cell Viability Assessment for the High-Throughput Transcriptomics (HTTr) Platform, in MCF-7 cells cultured phenol red-free DMEM + 10% charcoal-stripped fetal bovine serum, Harrill Lab (AID 2283976)
Method in brief: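 Membrane integrity by high-content imaging of propidium iodide uptake, six hours after dosing with eight concentrations. Cells: MCF-7 grown in phenol red-free DMEM plus 10% charcoal-stripped serum; DMSO serves as baseline for bidirectional fits.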

[5] = CCTE_Harrill_HTTr_Viability_PRF_DMEM_12hr: (Pilot) CCTE's 12-hour Cell Viability Assessment for the High-Throughput Transcriptomics (HTTr) Platform, in MCF-7 cells cultured in phenol red-free DMEM + 10% charcoal-stripped fetal bovine serum, Harrill Lab (AID 2283977)
Method in brief: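 Membrane integrity was scored via propidium iodide dye exclusion imaging, fitted in both directions relative to DMSO. Compounds ran as eight-point dilutions for 12 hours on MCF-7 grown in phenol red-free DMEM plus 10% charcoal-stripped serum.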

[6] = CCTE_Harrill_HTTr_Viability_PRF_DMEM_24hr: (Pilot) CCTE's 24-hour Cell Viability Assessment for the High-Throughput Transcriptomics (HTTr) Platform, in MCF-7 cells cultured in phenol red-free DMEM + 10% charcoal-stripped fetal bovine serum, Harrill Lab (AID 2283980)
From the text: This is a cell-based assay that evaluates cell viability using high content imaging to evaluate membrane integrity using propidium iodide dye exclusion in a 384 well format.One of seven assay components measured from the CCTE_Harrill_HTTr_Viability assay. This was part of a pilot experiment. This is a cell-based assay that evaluates cell viability in MCF-7 cells cultured in phenol red-free DMEM + 10% charcoal-stripped fetal bovine serum. High content imaging is used to evaluate membrane integrity using propidium iodide dye exclusion. Measurements are taken at 24 hours after chemical dosing in 384-well format.The assay component endpoint CCTE_Harrill_HTTr_Viability_PRF_DMEM_24hr was analyzed with bidirectional fitting relation to DMSO as the negative control and baseline of activity. Using a type of viability reporter to understand changes in cytotoxicity, gain-of-signal activity can be used to evaluate membrane integrity using propidium iodide dye exclusion. To generalize the intended target to other relatable targets, this assay endpoint is annotated to cell cycle, where the subfamily is cytotoxicity.
Chemicals were tested in MCF7 cells in an eight point dilution series with a twenty-four hour exposure duration.

[7] = CCTE_Harrill_HTTr_Apoptosis_DMEM_6hr: (Pilot) CCTE's 6-hour Apoptosis Assessment for the High-Throughput Transcriptomics (HTTr) Platform, in MCF-7 cells cultured in DMEM + 10% fetal bovine serum, Harrill Lab (AID 2283981)
Method in brief: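 MCF-7 cells grown in DMEM + 10% FBS were exposed for 6 hours to an eight-point dilution series. CellEvent Caspase 3/7 Green signal was imaged; activity fitted bidirectionally against DMSO.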

[8] = CCTE_Harrill_HTTr_Apoptosis_DMEM_12hr: (Pilot) CCTE's 12-hour Apoptosis Assessment for the High-Throughput Transcriptomics (HTTr) Platform, in MCF-7 cells cultured in DMEM + 10% fetal bovine serum, Harrill Lab (AID 2283982)
Method in brief: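 Caspase-3/7 activity was measured by high-content imaging (CellEvent Caspase 3/7 Green) after a 12-hour exposure of MCF-7 cells grown in DMEM with 10% FBS. Eight-point concentration series, fitted bidirectionally against vehicle.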

[9] = molecular target: Retinoic acid receptor RXR-alpha (Homo sapiens) (UniProt P19793); assay: TOX21_TR_RXR_BLA_Antagonist_Followup_ratio: Tox21 Thyroid Hormone Receptor beta Retinoid X Receptor alpha (RXRa) Antagonism Beta-lactamase (BLA) Follow-Up Assay, Ratio (AID 2283972; active = hit-call score of the fitted dose curve at least 0.9, where 1 is the maximum)
From the text: GeneBLAzer RXRa-UAS-bla HEK293T assay (RXRa-bla) (ThermoFisherScientific Catalog No. K1697) was run in qHTS 1536 well format as a secondary assay for specificity of response in the TOX21_TR_GH3_LUC_Agonist assay.TOX21_TR_RXR_BLA_Antagonist_Followup_ratio is an assay readout measuring reporter gene via receptor activity and designed using inducible reporter (beta lactamase induction) detected with GAL4 b-lactamase reporter gene. The signal is derived from the ratio of cleaved (ch2) to uncleaved (ch1) reporter gene substrate used as the measure of target activity.Data from the assay component TOX21_TR_RXR_BLA_Antagonist_Followup_ratio was analyzed into 1 assay endpoint. This assay endpoint, TOX21_TR_RXR_BLA_Antagonist_Followup_ratio, was analyzed in the positive analysis fitting direction relative to DMSO as the negative control and baseline of activity. Using a type of inducible reporter, loss-of-signal activity can be used to understand changes in the reporter gene as they relate to the gene RXRA. Furthermore, this assay endpoint can be referred to as a primary readout, because this assay has produced multiple assay endpoints and this ratio serves a reporter gene function to understand target activity. To generalize the intended target to other relatable targets, this assay endpoint is annotated to the nuclear receptor intended target family, where subfamily is non-steroidal.
Cell Media Required: Growth (90% DMEM/F-12, 10% Fetal Bovine Calf Serum, 100U/ml Penicillin, 100 ug/ml Streptomycin), Assay (10ng/mL sodium selenite, 10 ug/mL humanapo-transferrin, […] uM ethanolamine, 10 ug/mL insulin, 500 ug/mL bovine serum albumin (BSA))Assay Protocol: RXRa-bla cells were seeded at 2,500/well in 6 uL of the assay medium containing phenol red-free DMEM with 2% charcoal-stripped FBS in 1,536-well black-wall/clear-bottom plates (Greiner Bio-One North America) usinga Multidrop Combi dispenser. […] After 2-h incubation at room temperature, the fluorescence intensity was measured using an Envision plate reader (Perkin Elmer). Data were expressed as the ratio of 460:530 nm.

[10] = TOX21_TR_RXR_BLA_Antagonist_Followup_viability: Viability Assessment in the Tox21 Thyroid Hormone Receptor beta Retinoid X Receptor alpha (RXRa) Antagonism Beta-lactamase (BLA) Follow-Up Assay (AID 2283979; active = hit-call score of the fitted dose curve at least 0.9, where 1 is the maximum)
Method in brief: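 Follow-up compounds (11 concentrations, triplicate) were incubated 16 h at 37C/5% CO2 with HEK293T RXRa-bla cells seeded at 2,500/well in charcoal-stripped-serum medium. ATP content by CellTiter-Glo luminescence gave viability; curves fitted in both directions against DMSO.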

Measured: AC50

Retinoic acid receptor RXR-alpha (Homo sapiens), sequence (P19793 whole entry, looked up, the tested form may be a part): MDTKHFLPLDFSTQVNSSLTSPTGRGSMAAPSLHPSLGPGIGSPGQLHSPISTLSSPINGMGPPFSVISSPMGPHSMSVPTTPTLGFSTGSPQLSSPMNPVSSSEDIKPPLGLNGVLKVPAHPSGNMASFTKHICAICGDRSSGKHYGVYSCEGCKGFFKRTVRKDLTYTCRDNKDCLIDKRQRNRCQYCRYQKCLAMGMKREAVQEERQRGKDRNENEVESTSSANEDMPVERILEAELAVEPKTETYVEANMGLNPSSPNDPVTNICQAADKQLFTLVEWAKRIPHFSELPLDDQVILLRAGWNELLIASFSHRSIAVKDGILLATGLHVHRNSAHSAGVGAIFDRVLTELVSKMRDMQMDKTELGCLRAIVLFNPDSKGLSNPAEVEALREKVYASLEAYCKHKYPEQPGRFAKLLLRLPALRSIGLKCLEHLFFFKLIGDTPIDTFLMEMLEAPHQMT

CCNc1nc(Cl)nc(NC(C)(C)C#N)n1
inactive: [1] | [2] | [3] | [4] | [5] | [6] | [7] | [8]

CON=C(C(=O)OC)c1ccccc1CON=C(C)c1cccc(C(F)(F)F)c1
inactive: [9] | [1] | [2] | [3] | [4] | [5] | [10] | [6] | [7] | [8]

C=C(C)[C@H]1Cc2c(ccc3c2O[C@@H]2COc4cc(OC)c(OC)cc4[C@@H]2C3=O)O1
active: [3] 31.1 nM | [6] 24.6 nM
inactive: [9] | [1] | [2] | [4] | [5] | [10] | [7] | [8]

CC(C1CC1)C(O)(Cn1cncn1)c1ccc(Cl)cc1 (stereo not drawn)
inactive: [1] | [2] | [3] | [4] | [5] | [6] | [7] | [8]

CSC1=N[C@@](C)(c2ccccc2)C(=O)N1Nc1ccccc1
inactive: [9] | [10]
